An excerpt weighted towards active compounds, which were near 2.4% of everything screened.
D2 ag-1 – activates the human D2 dopamine receptor; P14416; HEK293 T-REx D2 cells, calcium flux agonist mode; activation, % at 2 µM; 340,000 compounds, 0.53% hits;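 active = activation over 3 SD above normal in the single-dose calcium agonist read, cut at about 30% in these data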; also: 0% is about no effect
Target sequence (P14416 whole entry, looked up): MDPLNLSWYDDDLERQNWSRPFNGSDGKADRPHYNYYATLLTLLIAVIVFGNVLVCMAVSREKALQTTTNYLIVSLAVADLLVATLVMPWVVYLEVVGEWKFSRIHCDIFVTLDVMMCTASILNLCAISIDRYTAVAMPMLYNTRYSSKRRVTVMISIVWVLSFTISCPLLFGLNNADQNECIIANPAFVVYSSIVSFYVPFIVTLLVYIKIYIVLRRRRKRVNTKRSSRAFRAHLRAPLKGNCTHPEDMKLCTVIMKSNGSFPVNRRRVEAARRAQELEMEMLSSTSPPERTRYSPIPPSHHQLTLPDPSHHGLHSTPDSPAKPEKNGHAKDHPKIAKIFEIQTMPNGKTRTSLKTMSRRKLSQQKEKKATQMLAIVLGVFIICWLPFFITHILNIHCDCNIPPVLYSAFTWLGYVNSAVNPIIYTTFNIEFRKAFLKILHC
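Tetracycline-induced HEK293 T-REx cells with force-coupled D2 receptor, plated overnight at 30 C, loaded with no-wash calcium dye. After a 10 s baseline, compound was pin-added and calcium flux read kinetically for 180 s; calcium rises flagged agonists.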
D2 ag-2 – human D2 receptor agonism in beta-arrestin assay; activation, % (test concentration not listed); P14416; DiscoveRx PathHunter D2 beta-arrestin, luminescence, 90 min; 100% = 57 uM dopamine signal; 360,000 compounds, 0.084% hits; in the data active = activation above about 40%; inconclusive = between about 15% and that limit
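DiscoveRx PathHunter D2 beta-arrestin cells (2,100/well) attached overnight, then compound-stimulated 90 min at 37 C in HBSS/10 mM HEPES/0.1% Tween-20 buffer; beta-galactosidase complementation read by luminescence after 1 h at ambient temperature. Dopamine 57 uM final (EC100) as control.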
D2 PAM-1 – positively modulates the human D2 dopamine receptor allosterically | P14416 | HEK293 T-REx D2, calcium flux, EC20 dopamine potentiation | potentiation, % at 10 µM | 340,000 compounds, 0.34% hits | AID 485347;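 active = potentiation over 3 SD above the plate norm, cut at about 30% in these data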; also: 0% is about no effect
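Primary screen. Calcium kinetics in induced HEK293 T-REx D2 cells: compound pre-addition 180 s, EC20 dopamine, 180 s more.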
D2 antag – D2 dopamine receptor (human) antagonism; AID 485344; 340,000 compounds, 2% hits; inhibition, % at 10 µM; P14416; HEK293 TREx D2 cells, calcium flux, dopamine EC80; in the data active = inhibition above about 30%; inactive = below that, where a call was filed; also: 0% is about no effect
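HEK293 T-REx D2 cells, tet-induced, calcium dye no-wash. Cpd pintool add, 180 s kinetic, then EC80 DA, 180 s kinetic. Ca flux read.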
D2 PAM-2 – potentiates the human D2 dopamine receptor allosterically | P14416 | DiscoveRx D2 beta-arrestin cells, luminescence, 90 min; 100% = 57 uM dopamine signal | potentiation, % (test concentration not listed) | 360,000 compounds, 0.23% hits; in the data active = potentiation above about 50%; inconclusive = mostly about 30% to 49%
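D2 cells co-treated with compound plus 50 nM dopamine (EC20) for 90 min at 37 deg C to detect potentiation. Beta-arrestin recruitment was read as enzyme-fragment luminescence after 1 h at ambient temperature. Full response was set by 57 uM dopamine.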
Numbers without * were called inactive; ? = inconclusive; . = no result given; ! = a repeat was not active.

SMILES	D2 ag-1	D2 ag-2	D2 PAM-1	D2 antag	D2 PAM-2
O=C(CCN1CCN(c2ccc([N+](=O)[O-])cc2)CC1)c1ccc(Cl)cc1	2	2	-8	34*	-1
Nc1nc(CN2CCCCCC2)nc(Nc2ccccc2)n1	-1	0	7	10	-4
Cc1ccc(C)c(N2CCN(c3nc4ccccc4n4c(C)nnc34)CC2)c1	0	.	-6	.	.
CCCC[n+]1ccn(C2=C([O-])c3ccccc3C(=O)/C2=N\S(=O)(=O)c2ccc(Cl)cc2)c1	-1	2	5	34*	7
Cc1ccc(CN2C3CCCC2CC(NC(=O)c2ccc(C)cc2)C3)cc1 (stereo unspecified)	-2	3	-26	74*	-20
CC(C)NS(=O)(=O)c1ccc(OCC(N)=O)c(Cl)c1	0	-1	6	34*	-11
COc1ccc(Cn2c(=O)c3cccnc3n(CC(=O)Nc3ccc(C)c(F)c3)c2=O)cc1	0	.	4	.	.
Cc1cc(C)c(NC(=O)CN2C(=O)NC(CCc3ccccc3)C2=O)c(C)c1 (stereo unspecified)	1	-3	-8	32*	-3
Cc1sc2nc(SCc3nc(-c4ccccc4)no3)n(-c3ccccc3)c(=O)c2c1C	0	-3	34*	9	5
COc1ccc(CN2CCC(=O)N([C@H](CO)c3ccccc3)CC2)cc1	0	-2	-11	52*	-20
COc1ccc(COc2ccccc2C(=O)NCc2ccccc2)cc1F	-1	5	2	41*	-9
CCOc1cc(C)ccc1OCc1nnc(SCC(=O)c2cccc([N+](=O)[O-])c2)n1CC	-1	-2	10	-15	-10
CCCCN(CCCC)CCNC(=O)Cn1nc(CC)n2c(cc3sc(C)cc32)c1=O	0	.	-20	.	.
CC(C)Cn1cnc2c(c(-c3ccccc3)c(-c3ccccc3)n2Cc2ccco2)c1=N	2	-4	-5	46*	-27
Cc1ccc(S(=O)(=O)CCSc2nc(C)cc(C)c2C#N)cc1	0	0	33*	9	-11
Cc1ccc(CCNC(=O)C2CCN(S(=O)(=O)c3ccc4c(ccn4C)c3)CC2)cc1	-1	.	6	.	.
COc1ccc(CNC(=O)Cn2c(=O)nc(-c3ccccc3)c3cc(Cl)ccc32)cc1OC	-1	.	-1	.	.
CC(C)c1ccc(OCC(=O)NCC(c2ccc(Cl)cc2)N2CCOCC2)cc1 (stereo unspecified)	4	.	-13	.	.
Cc1ccccc1OCC(=O)N/N=C/c1cccc(Oc2ccc([N+](=O)[O-])cc2[N+](=O)[O-])c1	0	12	-4	-9	55*
O=C(Nc1ccc(Cl)cc1)C1CCN(c2nc3ccccc3n3cccc23)CC1	0	.	11	.	.
COc1cccc(CN2CCc3ccc(NC(=O)CCc4ccc(C)cc4)cc3C2)c1O	0	-7	-20	31*	-41
CCOC(=O)c1[nH]cnc1C(=O)N1CCN(C(=O)OC(C)(C)C)CC1	0	-3	-1	31*	-8
CC(C)OCCCNC(=O)Cc1ccc(F)cc1	1	-1	-20	57*	-3
Cc1noc(C)c1COc1ccc(C(=O)OC(C)C(=O)Nc2ccc(N3CCOCC3)cc2)cc1 (stereo unspecified)	-2	-1	1	45*	1
Cc1nc2ccn(Cc3ccco3)c(=O)c2cc1C(=O)NCc1ccc(Cl)cc1	3	.	6	.	.
SMILES	D2 ag-1	D2 ag-2	D2 PAM-1	D2 antag	D2 PAM-2
Cc1nc(N)sc1C(=O)N/N=C/c1ccccc1[N+](=O)[O-]	1	.	5	33*	.
COc1ccccc1CNC(=O)CCCCn1c(=O)c2ccccc2n(CC(=O)Nc2cccc(Cl)c2)c1=O	1	.	16	.	.
O=C(N/N=C/c1ccsc1)c1ccccn1	0	-5	-9	39*	-5
CC(CCc1ccccc1)NC(=O)COC(=O)c1ccc(S(C)(=O)=O)c([N+](=O)[O-])c1 (stereo unspecified)	0	-2	-2	2	-6
COc1ccccc1N1CCN(/N=C/c2cccc(OC)c2O)CC1	-3	-9	-5	59*	-6
O=C(Nc1ccn(-c2ccccc2)n1)c1ccc(Cl)cc1	-2	-2	-21	63*	-30
CCOc1ccc(/C=C2\CCC(C3CCCC3)C2=O)cc1 (stereo unspecified)	-1	2	-3	37*	0
Cn1cc(/C=N/NC(=O)c2cc3cc(Br)ccc3o2)c2ccccc21	0	-3	-21	66*	-9
COc1ccc(OCc2cc(C(=O)N3CCC(OC)CC3)no2)c2ccccc12	0	7	4	10	53*
CCCN(CCC)C(=O)c1nn(C)c2c1CSc1ccccc1-2	-1	.	2	.	.
Cc1ccc(C(=O)CCC(=O)OCC(=O)N2c3ccccc3NC(=O)C2(C)C)cc1	.	-1	.	.	-18
O=C1OC(N2CCN(C(=O)C3CCCO3)CC2)c2ccccc21 (stereo unspecified)	0	3	-5	-11	55*
CN1CCN(C(c2cccc(Cl)c2)c2ccccc2Cl)CC1 (stereo unspecified)	0	-6	-28	83*	-34
O=C(O)COc1ccccc1-c1nc(-c2ccccc2)c(-c2ccccc2)[nH]1	0	8	9	-2	7
O=C(c1cccs1)N1CCN=C1SCc1ccc(Cl)cc1	3	-2	-5	27	-4
Cc1cccc(NC(=S)NC(NC(=O)c2ccco2)C(Cl)(Cl)Cl)c1 (stereo unspecified)	1	0	-24	30*	-29
Cc1cccc(N2CCN(C(=O)CCn3c(=O)[nH]c4ccsc4c3=O)CC2C)c1 (stereo unspecified)	-2	56*	21	-1	?
COc1cc(C2CC(=O)n3c(nc4ccccc43)S2)cc(OC)c1OC (stereo unspecified)	0	.	30*	-2	.
Cc1ccc(C2=CC(=O)C[C@H](c3ccc(F)cc3)C2)cc1	0	-7	16	8	-7
COc1ccc(-c2cc(C(=O)Nc3c(C(=O)c4ccc(C)c(F)c4)oc4ccccc34)no2)cc1	3	.	-4	.	.
CC(=O)Nc1ccc(S(=O)(=O)NCC2CCCO2)cc1 (stereo unspecified)	.	1	.	.	-2
O=C(NNC(=O)c1ccccc1Cl)c1cccs1	.	-3	32*	-6	-21
CCOC(=O)c1cc(-c2ccc(OC)cc2)n(CCC(=O)NC2CCC(C)CC2)c1C (stereo unspecified)	0	.	-3	.	.
O=[N+]([O-])c1cc(CN2CCN(c3cccc(C(F)(F)F)c3)CC2)c2cccnc2c1O	-1	0	-22	36*	-23
O=C1CCN(Cc2cccnc2)CCN1[C@H](CO)c1ccccc1	0	0	-8	0	-6
Cc1ccc(-n2nc3c(N4CCC(C(=O)NCCC(C)C)CC4)nnc(C)c3c2C)cc1	0	.	4	.	.
O=C1c2ccccc2-c2onc3ccc(N4CCCC4)c1c23	19	4	-18	13	-1
COCCCNC(=O)CSc1nc2nc(C)c(Cc3ccccc3Cl)c(C)n2n1	0	.	-9	.	.

Screening data as filed in PubChem BioAssay.
